# High-throughput results: PubChem BioAssay, The Scripps Research Institute Molecular Screening Center
# ABHD5 PLIN5 PPI – ABHD5-PLIN5 protein interaction inhibition. Q00G26+Q8WTS1. Split G. princeps luciferase complementation, luminescence, 4 h. inhibition, % at 4 µM. hit rate 0.78% among 360,000. AID 602281;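 active = inhibition above the mean inhibition across every tested compound plus 3 SD, cut at about 22% in these data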;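 note: 0% = DMSO only wells and the 100% control is not disclosed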
# TLR9-MyD88 block – blocks human TLR9 binding to MyD88; CHO BLA complementation TLR9-MyD88, CCF4 FRET ratio; inhibition, % at 4.98 µM; hit rate 0.21% among 340,000; AID 504734;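 active = inhibition above the mean over all tested compounds plus 3 SD, cut at about 21% in these data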;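 note: 0% = DMSO only wells and 100% = clavulanate BLA inhibitor control wells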
# PRMT1 inh – inhibitors of human PRMT1 | AID 652257 | inhibition, % at 2.79 µM | recombinant PRMT1, activity-based probe fluorescence polarization | hit rate 1.3% among 370,000 | Q99873;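 active = inhibition above about 21% made by adding two undisclosed values, limit read from the data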
# NOD2-RIPK2 inh – blocks binding of human NOD2 to RIPK2; inhibition, % at 4.98 µM; CHO BLA complementation NOD2-RIPK2, CCF4 ratio; hit rate 0.38% among 360,000; AID 624267; in the data active = inhibition above about 21%;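 note: 0% = vehicle only and 100% = reference blocker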
# rCAG binder – r(CAG) repeat RNA binding. hit rate 1.3% among 370,000. TO-PRO-1 dye displacement fluorescence. inhibition, % at 3 µM;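 active = inhibition above the plate cutoff, the mean of all test compounds on that plate plus 3 SD, cut at about 35% in these data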;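 note: 0% = DMSO alone and 100% = 100 µM mitoxantrone as full dye displacement; higher means more dye released from RNA so lower well fluorescence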
# TLR4-MyD88 BLA – TLR4-MyD88 interaction inhibition in cells; O00206+Q99836; HeLa CL3-4 TLR4/MyD88 BLA complementation, FRET ratio; inhibition, % at 8.4 µM; hit rate 0.18% among 200,000; AID 861; in the data active = inhibition above about 25%;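 note: 0% = vehicle and 100% = reference inhibitor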
# TLR4 MyD88 cnf – TLR4-MyD88 interaction inhibition confirmed. hit rate 50% among 350. HeLa CL3-4 BLA complementation, CCF4 FRET ratio. inhibition, % at 8.4 µM. AID 941. shares compounds with TLR4-MyD88 BLA;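 active = mean inhibition across three repeat runs above about 25% carried over from the earlier screen, limit read from the data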;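 note: plate controls were DMSO only for no effect and clavulanic acid blocking BLA at full dose for full effect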
# BLA inh HeLa – inhibits beta-lactamase activity, counter-screen to TLR4-MyD88 binding inhibitors; shares compounds with TLR4-MyD88 BLA; HeLa BLA reporter, CCF4 FRET ratio; inhibition, % at 8.4 µM; hit rate 63% among 350; AID 1237;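 active = mean inhibition over three repeats above about 26% taken from the earlier screen, limit read from the data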;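 note: HeLa cells stably expressing beta-lactamase reporter as counterscreen for TLR4-MyD88 inhibitors; 0% = DMSO and 100% = clavulanic acid full inhibition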
# Active calls of the source: *; . = no result given. Shown are actives, neighbours in structure and some others; about 3.3% of the full set was active somewhere.
SMILES,ABHD5 PLIN5 PPI,TLR9-MyD88 block,PRMT1 inh,NOD2-RIPK2 inh,rCAG binder,TLR4-MyD88 BLA,others
Cc1cc(C)n2cnnc2n1,-1.6,.,4.7,-1.7,-1.5,.,
O=C(CSc1nnc(CNC(=O)c2c(F)cccc2Cl)o1)c1ccccc1,-5.8,3.5,-0.3,4.8,2.5,26.6*,TLR4 MyD88 cnf=-0.2;BLA inh HeLa=6.7
O=C(O)c1ccc(N=N/C(=N\Nc2ccc(C(=O)O)cc2)c2ccccc2)cc1,5.4,1.6,0.1,-4.0,76.5*,.,
O=C1OC(Nc2cc(Br)cc3cccnc23)c2ccccc21 (configuration not stated),-11.0,-2.7,31.0*,-1.8,14.2,-3.7,
Cc1c(N2C(=O)/C(=C\c3ccc(N(C)C)cc3)N(C)C2=S)c(=O)n(-c2ccccc2)n1C,22.4*,-7.6,-5.4,-2.0,1.1,0.5,
COC(=O)c1ccc(-c2nc3cc(Cl)c(N)cc3s2)cc1,-9.0,11.4,5.6,8.6,1.3,37.6*,TLR4 MyD88 cnf=43.8*;BLA inh HeLa=58.5*
OCCN1CCN(CCCN2c3ccccc3Sc3ccc(Cl)cc32)CC1,17.1,-2.3,1.1,9.2,1.4,1.4,
COc1ccccc1OCC(=O)Nc1ccc(S(=O)(=O)Nc2cc(C)on2)cc1,-7.4,3.6,18.0,-2.6,21.5,.,
c1ccc(COCCc2cn(Cc3ccccc3)c3ccccc23)cc1,.,.,5.3,.,2.3,.,
O=C(O)C1CSC(c2ccc3c(c2)OCO3)N1 (configuration not stated),-4.7,0.2,27.3*,-5.9,12.6,.,
CCNc1nc(N)c([N+](=O)[O-])c(Nc2cccc(Cl)c2)n1,.,.,-2.7,.,.,.,
COc1ccc(NC(=O)C(c2ccncc2)n2c(=O)c(-c3ccco3)nc3ccccc32)cc1 (configuration not stated),12.4,.,3.4,-1.7,15.4,.,
O=C(NN=C1CCCCCCCCCCC1)c1ccccc1F,-2.0,-9.2,-0.2,-5.6,-3.4,-19.7,
COc1ccc(-c2ccc3c(n2)CCCN3S(=O)(=O)c2ccc(OC)cc2)cc1,.,.,-6.2,.,6.0,.,
C=CCNc1cc(F)ccc1S(=O)(=O)NCC=C,-2.8,-1.4,0.2,-10.9,1.5,.,
CCOC(=O)NC1(Nc2ccc(C)cc2)Oc2ccccc2O1,-2.8,4.4,36.6*,-1.9,2.3,-11.2,
Cc1ccc(OC(=O)COc2ccccc2C)c(-n2nc3ccccc3n2)c1,-7.6,-18.6,23.6*,-13.3,1.6,-5.8,
COCCOC(=O)c1c(C)n(C)c2ccc(OC(=O)c3c(OC)cccc3OC)cc12,-3.2,-8.5,46.0*,-7.6,0.4,.,
O=C(COc1ccccc1)NC(NC(=S)Nc1ccccc1C(=O)O)C(Cl)(Cl)Cl (configuration not stated),-1.5,9.7,-1.2,-6.6,38.6*,-13.7,
O=C(CSC1CS(=O)(=O)c2cc([N+](=O)[O-])ccc21)NNC(=O)c1ccc(Cl)cc1 (configuration not stated),2.3,-14.1,22.7*,-1.5,4.5,.,
COc1ccc(CN2CCC(CNC(=O)NC(C)C)CC2)cc1,.,.,-3.0,.,3.1,.,
Cc1c[n+]([O-])cc(C)c1[N+](=O)[O-],4.1,4.1,-0.9,-5.5,-0.1,.,
Cc1ccccc1NC(=O)CN1C(=O)CCSc2ccccc21,.,.,-1.1,.,1.4,.,
CCC(C(=O)O)n1nnc(-c2ccc(OCc3ccccc3)c(OC)c2)n1 (configuration not stated),.,.,3.4,.,0.7,.,
Clc1ccccc1N=Nc1ccccn1,-28.2,-13.2,62.7*,-6.4,-9.5,.,
SMILES,ABHD5 PLIN5 PPI,TLR9-MyD88 block,PRMT1 inh,NOD2-RIPK2 inh,rCAG binder,TLR4-MyD88 BLA,others
N#Cc1cccc(C=C(C(=O)c2ccccc2)c2ccccc2)c1,22.0*,.,2.2,3.0,0.6,.,
O=C1CSC(=S)N1N=Cc1ccc(Cl)s1,-17.4,-10.5,24.9*,-5.5,26.4,.,
CCCCCCCn1c2c(c(=N)c3ccccc31)CCC2,7.2,-10.5,-4.7,6.5,11.7,27.8*,TLR4 MyD88 cnf=30.1*;BLA inh HeLa=34.1*
COc1ccc(-c2[nH]c(-c3ccc(C(=O)O)cc3)nc2-c2ccccc2)cc1,4.2,-2.1,-0.3,-0.5,25.1,5.5,
Cc1sc2nc(CN3CCC(C)CC3)nc(Cl)c2c1C,.,.,1.8,.,1.7,28.1*,TLR4 MyD88 cnf=31.8*;BLA inh HeLa=11.2
COC(=O)c1cn(-c2ccc3c(c2)[C@@]2(CC(=O)N(C)C2c2ccccc2)C(=O)N3CC(C)C)nn1 (some centres not stated),.,.,-0.7,.,-2.4,.,
CCNC(=O)COC(=O)c1cc(-c2ccco2)nc2ccccc12,0.1,-1.8,38.3*,-4.6,28.1,.,
COc1ccc(-c2nnn(Cc3ccccc3)n2)cc1OC,-1.7,-8.4,-0.9,5.1,-7.4,.,
Cc1nc(-c2cccs2)ccc1C(=O)O,-7.1,-1.2,2.6,-10.5,7.7,-9.8,
Cc1ccc(CNC(=O)C2CCN(S(=O)(=O)c3c(C)noc3/C=C/c3ccco3)CC2)cc1,20.3,1.2,3.5,-0.8,19.6,7.6,
CCN1CCN(c2cc(C)c3cc(NC(=S)N4CCN(c5ccccc5)CC4)ccc3n2)CC1,9.9,12.2,-6.0,8.6,-3.0,25.7*,TLR4 MyD88 cnf=25.4*;BLA inh HeLa=37.1*
COc1ccc(N2C3=C(CC4=C2CCCC4=O)C(=O)CCC3)cc1,-8.7,9.4,10.0,-7.2,23.4,0.0,
COc1cccc(C(=O)/C=C/c2ccc(SC)cc2)c1,22.7*,-2.1,0.4,-3.5,6.1,10.8,
C#CCOCC1CNC(=S)O1 (configuration not stated),-0.7,-8.0,-0.2,-10.8,4.5,.,
Cc1nnc(-n2cccc2)s1,.,.,-2.7,.,1.4,.,
Cc1ccc(C(=O)NCCN(C)C)c(C)c1,-1.1,-5.6,1.6,-4.6,-1.0,-5.6,
Cn1ccc(-c2ccccc2)n1,1.7,4.2,3.1,6.0,-1.8,-6.6,
CC(=O)C1=CCC(c2ccc(Cl)cc2)N(S(=O)(=O)c2ccccc2C)C1 (configuration not stated),5.0,.,4.0,-6.1,5.3,.,
Cc1[nH]c(=O)c(C(=O)/C=C/c2ccccc2F)c2c1CCCC2,50.9*,6.2,-3.9,22.8*,0.1,-8.8,
C=CCN1[C@H](C)COc2cc(F)ccc2S1(=O)=O,.,.,-7.8,.,-1.6,.,
